PubChem BioAssay AID602252 (Broad Institute, 2012)
The campaign covered roughly 300,000 compounds. About 2,700 (0.9%) were called active.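 The calls were made as follows: active = mean inhibition of at least 30% with at least half of replicates also reaching 30%; inconclusive = no clear call, values can overlap the other calls; inactive = the rest.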 The sample as a whole holds a higher share of actives than the screen did.

biological target: Golgi-associated PDZ and coiled-coil motif-containing protein (Homo sapiens) (UniProt Q9HD26); experiment: blockade of CAL PDZ-reporter peptide interaction – biochemical, fluorescence polarization, untagged CAL PDZ, HTS, primary screen (AID 602252); conditions: purified CAL PDZ, TMR-peptide fluorescence polarization, 1 h; at 24.9 µM; active compounds read high;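 also: 0% = DMSO neutral control and 100% = excess unlabeled competitor peptide PRC23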

inhibition, active:
CCc1cccc(C)c1NC(=O)COC(=O)CC1CCCC1 31.1%
Cc1ccc(OCC(=O)Nc2ccc(C(=O)O)cc2NC(=O)COc2ccc(C)c(C)c2)cc1C 56.8%
O=C(Cn1c(-c2cncs2)nc2ccccc21)NC1CCCC1 41.1%
CN(Cc1ccccc1)C(=O)COc1ccccc1 34.5%
CC(=O)c1c(C)[nH]c(C(=O)OCC(=O)NCCC(C)C)c1C 66.4%

inhibition, inactive:
Cc1cc(-c2nnc(SCC(=O)Nc3ccc(S(N)(=O)=O)cc3)n2N)n[nH]1 2.84%
CCCNC(=O)CCc1c(C)nc2c(c(C)nn2-c2ccccc2)c1C -0.965%
CS(=O)(=O)N1CCc2cc(C(=O)Nc3ccccc3Br)ccc21 -1.26%
O=C(Oc1ccccc1Cl)c1ccc(N2CCOCC2)c([N+](=O)[O-])c1 -0.07%
CC(C)(C)NC(=O)Cn1cnc2cc([N+](=O)[O-])ccc2c1=O -5.79%
C(#CCN1CCOCC1)CCCN1CCOCC1 -3.29%
CCN(CC)S(=O)(=O)c1ccc(N2CCOCC2)c(C(=O)O)c1 -7.23%
CC(C)N(C(=O)[C@H]1C[C@H](CC(=O)NCCC2=CCCCC2)C(=O)N2CCc3c([nH]c4cc(CCC(=O)N(C)C)ccc34)[C@]12C)C(C)C -1.76%
COC(=O)Nc1sc2nc(C)cc(C)c2c1-n1cccc1 0.432%
COc1ccc2[nH]c3c(c2c1)CCN1C(=O)C(CC(=O)NCc2cccc(C(F)(F)F)c2)C[C@H](C(=O)N2CCOCC2)[C@@]31C (stereo partly drawn) -2.83%
Nc1ncnc2c1ncn2[C@@H]1O[C@H](CNCc2cccn2-c2nccs2)[C@@H](O)[C@H]1O -2.1%
COc1ccccc1NC(=O)CN(c1ccccc1OC)S(=O)(=O)c1ccccc1 0.854%
CC(CN1CCOCC1)OC(=O)c1ccc(Cl)cc1Cl (stereo not drawn) -2.34%
COc1ccccc1NC1=NC(c2ccc(Cl)cc2)N=C(N)N1 (stereo not drawn) 2.25%
CCOC(=O)N(Cc1ccccc1)C1CC1 -3.68%
COc1ccccc1N1CCN(/N=C\C(Br)=C\c2ccccc2)CC1 1.35%
C[C@H](CO)N1C[C@H](C)[C@@H](CN(C)Cc2ccc(-c3ccccc3)cc2)Oc2ccc(NC(=O)Cn3cnnn3)cc2C1=O -3.86%
Cc1c(NS(=O)(=O)c2cccc(C(=O)Nc3ccc(SC(F)F)cc3)c2)c(=O)n(-c2ccccc2)n1C -2.68%
